Laboratory results published in ChEMBL document CHEMBL4513216, “Probing the Open Global Health Chemical Diversity Library for Multistage-Active Starting Points for Next-Generation Antimalarials” (ACS Infect Dis, 2020).
Among all 69,000 compounds or so, about 8,600 (12%) showed an effect of 50% or more. Many of the other results were omitted from the sample, so strong results are more common in it than they were.

Test system: Plasmodium berghei
Assay: Screen against P. berghei liver stage (PbLuc), transformed with Luciferase, at 10uM
Assay type: functional, HepG2
Conditions: tested at 10 uM

| Structure (SMILES) | INHIBITION |
| --- | --- |
| COc1ccc2c(c1)C(=O)NC1(CC2)CCN(Cc2ccc(F)cc2)C1 (stereo unspecified) | 13.621% |
| Cc1cnc(CN2C[C@H]3CC(Oc4ccccc4)C[C@H]3C2)cn1 (stereo partly specified) | 30.4% |
| Cc1cc(C)n(CC2CCCN2C(=O)c2cnc3n[nH]c(C)c3c2)n1 (stereo unspecified) | 13.6% |
| Cc1noc2nc(C3CCCN(Cc4ccncc4)C3)cc(C(F)F)c12 (stereo unspecified) | 34% |
| Cc1nn(C)cc1C1CC(=O)Nc2c1cnn2C(C)(C)C (stereo unspecified) | -16.5% |
| CCN(CC)C(=O)[C@@H]1C[C@@H](NC(=O)c2ccoc2)CN1C | 6.88% |
| O=C(CC1CCN(c2cccnn2)CC1)Nc1nncs1 | 31.3% |
| Cc1cnn(CC2CCCN2C(=O)CCc2ccco2)c1 (stereo unspecified) | 45.9% |
| CCN1CCO[C@@H]2CN(C(=O)c3cocn3)C[C@@H]2C1 | 18.7% |
| OCCNc1nccc(-c2cn3nccc3nc2C2CCCCC2)n1 | 39.7% |
| c1cnc2c(c1)cc(C1CCOCC1)n2CCN1CCOCC1 | 32.4% |
| Cc1cc(C(=O)NCC(C)N2CCc3ccccc32)on1 (stereo unspecified) | -25.9% |
| O=C(CC1CC1)N1Cc2nccn2CC(COc2cccnc2)C1 (stereo unspecified) | 13.5% |
| CC(=O)Nc1c(C)noc1C=Cc1ccc(S(=O)(=O)NC2CC2)cc1 | 47.2% |
| CCC1c2ccsc2CCN1C(=O)NCc1cccnc1OC (stereo unspecified) | 9.383% |
| CC1COC2(CCN(C(=O)Cc3ccncc3)CC2)C1 (stereo unspecified) | 62.9% |
| Cn1nc(C2CCN(C(=O)c3cnccn3)C2)cc1CCO (stereo unspecified) | 45.2% |
| N[C@@H](Cc1ccccc1)c1nnc(S(=O)(=O)Cc2cccc(Cl)c2)o1 | -3.73% |
| CCCS(=O)(=O)N1C[C@H]2CC[C@@H](C1)N(Cc1cscn1)C2=O | 53.3% |
| CC(c1nnc(-c2ccccc2)o1)N1CCC(Nc2ccccc2)CC1 (stereo unspecified) | 31.5% |
| CNc1cc(C(=O)NCCC2=CSC3=NCCCN23)ccn1 | 50.3% |
| c1ccc2sc(NCC3(N4CCOCC4)CCSC3)nc2c1 (stereo unspecified) | 18.3% |
| CC1CCN(CCCNC(=O)Nc2cc3c(cc2Br)OCCO3)CC1 | 63.3% |
| Cc1ncsc1C(=O)N1CCC(O)(CN2CCc3ccccc3C2)C1 (stereo unspecified) | 45.6% |
| Cc1csc(CN2C[C@@H]3CN(S(C)(=O)=O)CCO[C@@H]3C2)n1 | 33.1% |
| Nc1nc(SCc2ccc3c(c2)OCO3)ns1 | -14.2% |

| Structure (SMILES) | INHIBITION |
| --- | --- |
| Cc1cccc(C(=O)NCc2ccc(N3CCCCC3)nc2)n1 | 8.48% |
| O=c1cc(Cn2cncn2)nc2n1CCCN(Cc1ccoc1)C2 | 20.5% |
| Cc1nc(-c2cccnc2)ncc1C(=O)N1CCC(c2ncc[nH]2)CC1 | 21.6% |
| Cc1csc(CN2CCC3(CC2)COC(COCC2CC2)C3)n1 (stereo unspecified) | 43% |
| CC(C)C(Sc1nnc(NC2CC2)s1)C(=O)NCc1cccnc1 (stereo unspecified) | -26.7% |
| Cc1cc(C(=O)N2CCCC2c2nc(C)cc(O)n2)on1 (stereo unspecified) | 44.8% |
| Cc1cccc(N2CCC3(CCCC(=O)N3)CC2)n1 | -77.4% |
| O=C(NC1(c2nccs2)CCCC1)c1cc(C2CC2)[nH]n1 | 29.8% |
| CN1CCCC(c2cncc(-c3cccc(C(F)(F)F)c3)n2)C1 (stereo unspecified) | 66.6% |
| Cc1cc(C(=O)N(C)CCCn2cccn2)nc(N)n1 | 64.1% |
| Cc1ccc(CC(=O)N2CCOC(c3ncc(CN(C)C)[nH]3)C2)s1 (stereo unspecified) | 7.19% |
| CCOCC(=O)NCC(Cc1cccc(F)c1)n1cccc1 (stereo unspecified) | 47.2% |
| CC(C)c1cc(NC(=O)CN2CCNC(=O)C2)on1 | 20.6% |
| CCn1cc(CN2CCC(NS(C)(=O)=O)CC2)cc1C#N | 62.4% |
| CN(c1cccnn1)C1CCN(C(=O)c2n[nH]c3c2CCC3)CC1 | -16.7% |
| CS(=O)(=O)N1CCOCC2(CN(Cc3ccsc3)CCO2)C1 (stereo unspecified) | 0.139% |
| Cc1cc(C(=O)N2C[C@@H]3C(CN(C)CCc4ccccn4)[C@@H]3C2)c(C)o1 (stereo partly specified) | 41.5% |
| CCNC(=O)c1ccc(NC(=O)N(C)Cc2cc(C)on2)cc1 | -41.4% |
| Cc1ccc(CN2CC[C@H]3OCC[C@@]3(C(=O)N3CCCO3)C2)s1 | 23.3% |
| COc1cc(N2C[C@@H]3COC[C@]3(COc3cccnc3)C2)ncn1 | 42.1% |
| CCc1nc2c(c(N3CCOCC3)n1)CCN(C(=O)N1CCCC1)CC2 | -28.4% |
| CCc1ncncc1C(=O)N1CCN(Cc2ccco2)CC1 | 50.4% |
| c1cnc(N2C[C@H](OCC3CCOCC3)[C@H]3COC[C@H]32)nc1 | 68.9% |
| O=C(c1ccc(Br)o1)N1CCN(Cc2ccc(OC(F)(F)F)cc2)CC1 | 90% |
| Cc1ccc(N2CCC3(CCN(Cc4csc(C)n4)C3=O)C2)nn1 (stereo unspecified) | 47.5% |
| CSc1ccc(C(CN)N2CCc3sccc3C2)cc1 (stereo unspecified) | 66.3% |

| Structure (SMILES) | INHIBITION |
| --- | --- |
| O=C(c1ccncc1F)N1CC[C@@H]2OC(COCC3CC3)CC[C@@H]21 (stereo partly specified) | 14.5% |
| CC(NC(=O)Nc1cccnc1N1CCCC1)c1ccn(C)c1 (stereo unspecified) | 62.6% |
| Nc1ccnc(N2CCC(c3nccn3CC3CC3)CC2)n1 | -16.3% |
| OCCN1CCC(F)(F)C2(CCN(c3cnccn3)C2)C1 (stereo unspecified) | 16.6% |
| Cc1n[nH]c(C2CN(C(=O)CCCn3cccn3)CCO2)n1 (stereo unspecified) | -22.1% |
| CCOc1cccc(C(=O)Nc2ccncc2)c1 | 50.3% |
| Oc1ccc2oc3c(c2c1CN1CCOCC1)CCCC3 | -115% |
| CNc1ncc(CN(C)Cc2cc(O)c3cccc(Cl)c3n2)cn1 | 60.4% |
| CC1CCN(C(=O)Cn2nc(Br)nc2Br)CC1 | -12.7% |
| Cc1nc(N2CCOCC2)ncc1-c1cc(O)nc(N2CCCCC2)n1 | 20.9% |
| COCCN1C(=O)CCC12CCC(NC(=O)c1cnccn1)CC2 (stereo unspecified) | -14.7% |
| CCn1cc(CN2CCC(N3CCC(O)CC3)CC2)cc1C#N | 64.9% |
| Cc1ccc(CN2C[C@@H]3C[C@H](C(=O)NCc4cccnc4)[C@H](C2)O3)o1 | 39.3% |
| CCn1ccc(NC(=O)CN2C(=O)C(C)(C)c3ccccc32)n1 | 23.1% |
| COCCCSc1ccc(NCc2ccc(C)cn2)cc1 | 72.2% |
| c1ccc(-n2cc(CNC3CCc4ncnn4C3)cn2)cc1 (stereo unspecified) | 11.6% |
| CCc1ccccc1NC(=O)CCc1cnn(C)c1 | 34.2% |
| CCc1cnc(N2CC[C@H]3[C@@H]2CCC(=O)N3c2ccccc2)nc1 | 33.5% |
| Cc1nn(CC(=O)n2cccn2)c(C)c1I | 8.53% |
| Cc1ccc(CN(C)C(C(=O)O)c2ccc3c(c2)OCO3)o1 (stereo unspecified) | 8.51% |
| O=C(N[C@@H]1CN(Cc2cccc3[nH]ccc23)C[C@H]1O)c1cscn1 | -10.8% |
| COc1ccccc1N1CCCC(NC(=O)Nc2cccnc2)C1 (stereo unspecified) | 10.7% |
| CCOCCCNC(=O)c1nc2c(s1)CCCN2c1ccc(C)nn1 | 35.8% |
| CC(=O)c1cc(CN2C[C@@H](NS(=O)(=O)N(C)C)[C@H](C(C)C)C2)cs1 | 52.2% |
